Test results taken from PubChem BioAssay AID624297 (National Center for Advancing Translational Sciences (NCATS), 2012).
Where “and” joins values, the source holds several entries; their conditions need not be identical. Identical values can stand only once. About 6,200 (1.8%) of roughly 340,000 compounds were called active. Entries that show only a call come without a potency. About 10% were inconclusive and are not listed. Calls follow the shape of the dose curve; as a rule, active = well fitted activation curve with a large enough effect; inconclusive = small, poorly fitted or top-dose-only effect; inactive = no such curve, though single readings can be large or run the other way. This excerpt belongs to a sample that is enriched for actives.
Potency is read from the fitted curve at half-maximal effect.

Assay: A quantitative high throughput screen for small molecules that induce DNA re-replication in SW480 colon adenocarcinoma cells. Also: nearly all actives have a fitted effect of over 55% in size.
Details: Hoechst DNA content imaging, 48 h; series mostly up to 46.1 µM
Summary of the method: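 Readout is total intensity of Hoechst-stained nuclei, excited at 405 nm and collected at 500-530 nm. Compound treatment lasted 48 hr at 37 C in 5% CO2 before staining.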
With `COc1ccc(CNC(=O)COC(=O)C(CCSC)N2C(=O)c3ccccc3C2=O)cc1` (centres undefined) the Potency was “inactive”. With `COC(=O)C1=C(C)NC(=O)CC1c1ccccc1OC` (centres undefined) the Potency was “inactive”. In the case of `O=C(COC(=O)c1ccncc1)Nc1ccc2c(c1)OCO2`, the Potency is reported as “inactive”. In the case of `Cc1ccnc(SCC(=O)Nc2cccc(S(=O)(=O)N3CCOCC3)c2)n1`, the Potency is reported as “inactive”. In the case of `Cc1ccc(NC(=O)c2c(NC(=O)CCC(=O)O)sc3c2CCCCC3)cc1`, the Potency is reported as “inactive”. For `C[C@@H]1CN([C@@H](C)CO)C(=O)c2cccc(NS(=O)(=O)c3ccc(F)cc3)c2O[C@H]1CN(C)C(=O)NC1CCCCC1`, the Potency was “inactive”. For `COc1cc(OC)cc(C(=O)NCC(=O)OCC(=O)NC(C)CCc2ccccc2)c1` (centres undefined), the Potency was “inactive”. For `CC(Sc1nncn1C)C(=O)NCCC1=CCCCC1` (centres undefined), the Potency was “inactive”. With `C[C@H](NC(=O)OC(C)(C)C)c1nnc(SCC(=O)Nc2ccc(Br)cc2)o1` the Potency was “inactive”. For `Cc1ccc(-n2[nH]c(C)c(/C=N/N3C(=O)c4cccc5cccc(c45)C3=O)c2=O)cc1`, the Potency was 16.4 µM (active). With `COc1ccccc1C1C2=C(COC2=O)Nc2cc3c(cc21)OCO3` (centres undefined) the Potency was “inactive”. With `COc1ccc(-c2onc(C)c2-c2ccc3c(c2)OCCO3)c(O)c1` the Potency was 14.6 µM (active). For `O=C1C2C3C=CC(C3)C2C(=O)N1c1ncc([N+](=O)[O-])s1` (centres undefined), the Potency was “inactive”. In the case of `CCOc1ccc(NC(=O)Nc2cc(C)ccc2OC)cc1`, the Potency is reported as “inactive”. In the case of `CCNC(=O)CSc1nc(-c2ccccc2)cs1`, the Potency is reported as “inactive”. For `CN(c1ccccc1)S(=O)(=O)c1ccc(Cl)c(C(=O)OCC(=O)NCc2ccco2)c1`, the Potency was “inactive”. With `Cc1coc2c(O)cc3c(c12)OC1(N2CCCCC2)C(=O)NCCCC31` (centres undefined) the Potency was 20.6 µM (active) and 7.08 µM (active). With `COc1ccc2nc(N3C(=O)C(O)=C(C(=O)c4ccco4)C3c3ccco3)sc2c1` (centres undefined) the Potency was “inactive”. In the case of `CCC(CO)Oc1cc(NC(=O)c2cccc(F)c2)c2ncn(C(C)C)c2c1` (centres undefined), the Potency is reported as “inactive”. For `O=C(NN1C(=O)C2C(C1=O)C1C=CC2C12CC2)c1ccccc1Cl` (centres undefined), the Potency was “inactive”. For `COc1ccc(-c2c(C)cc3oc(=O)cc(-c4ccccc4)c3c2C)cc1OC`, the Potency was “inactive”. For `CC(CN1CCC(n2nccc2NC(=O)C2CCCC2)CC1)c1ccccc1` (centres undefined), the Potency was “inactive”. With `COc1ccc(O)c(C=Nc2cc(C)on2)c1` the Potency was “inactive”. For `CCCC(CNC(=O)COC(=O)C1=NNC(=O)CC1)c1ccc(Cl)cc1Cl` (centres undefined), the Potency was “inactive”. In the case of `CC(NC(=O)c1ccccc1)C(=O)OCC(=O)Nc1cccc(S(=O)(=O)N2CCCC2)c1` (centres undefined), the Potency is reported as “inactive”. For `CCN(C[C@H]1N[C@@](CC)(C(=O)OC)[C@H]2C(=O)N(C)C(=O)[C@@H]12)C(=O)Nc1ccc(F)cc1`, the Potency was “inactive”. In the case of `CC[C@]12c3[nH]c4cc(CCC(=O)N(C)C)ccc4c3CCN1C(=O)[C@@H](CC(=O)NCCCn1ccnc1)C[C@@H]2C(=O)N1CCN(C(=O)C2CC2)CC1`, the Potency is reported as “inactive”. With `Cc1ccc(CNC(=O)COC(=O)C2CCC2)cc1` the Potency was “inactive”. In the case of `CC12CCC(C(=O)N(c3cccc(Cl)c3)C1=O)C2(C)C` (centres undefined), the Potency is reported as “inactive”. For `COc1ccc(C(=O)CC(=O)C(=O)Nc2cc([N+](=O)[O-])ccc2OC)cc1`, the Potency was “inactive”. For `CCOc1cc(NC(=O)c2ccccc2C(=O)O)c(OCC)cc1NC(=O)c1ccccc1F`, the Potency was “inactive”. With `CC(C)(C)OC(=O)C[C@@H]1C/C=C\C[C@@H](CC(=O)N(CCO)Cc2ccccc2)C(=O)N[C@H](Cc2ccccc2)COC1=O` the Potency was “inactive”. For `CCc1ccc(NC(=O)CSc2nc3ccccc3c(=O)n2CCN2CCOCC2)cc1`, the Potency was “inactive”. With `Cc1nn(Cc2ccc(C(=O)N3N=C(C(F)F)CC3(O)C(F)F)cc2)c(C)c1[N+](=O)[O-]` (centres undefined) the Potency was “inactive”. In the case of `C(#CCN1CCOCC1)CCCN1CCOCC1`, the Potency is reported as “inactive”. In the case of `CC(C)(C)C1CCC(=NNC(=O)c2cc(-c3ccccc3)n[nH]2)CC1` (centres undefined), the Potency is reported as “inactive”. With `O=C(COC(=O)c1c2c(nc3ccccc13)/C(=C\c1cccs1)CCC2)Nc1ccccc1Cl` the Potency was 14.6 µM (active) and 13 µM (active). In the case of `O=[N+]([O-])c1cc(Br)c(O)c(/C=N/Nc2nc3ccccc3s2)c1`, the Potency is reported as 3.26 µM (active). With `COc1cc(OC)c(C(=O)NNC(=O)c2ccc(NS(=O)(=O)c3cccs3)cc2)cc1OC` the Potency was “inactive”. With `COC(=O)[C@]1(C)N[C@H](CN(C)C(=O)c2ccc(C(C)(C)C)cc2)[C@@H]2C(=O)N(C)C(=O)[C@@H]21` the Potency was “inactive”. With `COc1ccc(N2CCN(C(CNS(=O)(=O)c3ccc(C)cc3)c3ccccc3)CC2)cc1` (centres undefined) the Potency was “inactive”. In the case of `Cc1cc(Nc2cc(N3CCN(C)CC3)nc(Sc3ccc(NC(=O)C4CC4)cc3)n2)n[nH]1`, the Potency is reported as 0.259 µM (active). In the case of `CCCNC(=O)c1c(N)n(-c2ccc(S(N)(=O)=O)cc2)c2nc3ccccc3nc12`, the Potency is reported as 0.82 µM (active). With `CC1(C)N=C(N)NC(Nc2ccc(Cl)cc2)=N1` the Potency was “inactive”. For `CC1CCCCC1NC(=O)/C(C#N)=C/C=C/c1ccccc1[N+](=O)[O-]` (centres undefined), the Potency was 6.51 µM (active). For `CCn1cc(CN2CCC(C(=O)Nc3cccc(-c4cccc(Cl)c4)c3)CC2)cn1`, the Potency was 18.4 µM (active). With `O=C1NC(=O)C(CCc2ccccc2)(c2ccccc2)N1` (centres undefined) the Potency was “inactive”. For `CCCCCCCCCCOC(=O)Cn1c(COc2ccc(C)cc2)[n+](C)c2ccccc21`, the Potency was 20.6 µM (active). In the case of `OCCN1CCN(CCO)C1=S`, the Potency is reported as “inactive”.
